Reference: PubChem BioAssay (Tox21)
“And” between values parts separate entries of the source, which are not always exact repeats. Equal entries are not always repeated. A structure can be active in one record and inactive in another. The source made the active and inactive calls. Entries that show only a call come without a potency. Unless noted, calls come from the whole dose curve; as a rule, active = well fitted curve in the direction sought with a large enough effect in the repeat runs; inconclusive = weak or mixed curves; inactive = no such curve, though single readings can be large; an effect the other way counts as inactive or inconclusive. Starred links: 1 amine or outer side, 2 acyl side, 3 side chain; linkers in the order of their positions; H or OH if unused. Positions of bridges follow the written chain, without caps; N, C: chain ends. Non-standard residues stand in square brackets, D forms with d. Residues, ends and D or L forms follow the SMILES beside them. Chains are numbered I, II in the order given. Actinocin(9to1) = Cc1c2oc3c(C)ccc(C(=O)[*:1])c3nc-2c(C(=O)[*:2])c(N)c1=O; NMeV = CN[C@H](C(=O)O)C(C)C; Sar = CNCC(=O)O

Legend:
[1] = qHTS assay to identify small molecule antagonists of the thyroid receptor (TR) signaling pathway - cell viability counter screen (AID 743064); note: nearly all actives have a fitted effect of over 50% in size; note: potency is the fitted concentration of half-maximal effect
How it was run: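 GH3.TRE-Luc cells, 4 h pre-plating; cpd + T3 1 nM final; 37 °C 23.5 h; CellTiter-Fluor 30 min; fluorescence read.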

[2] = qHTS assay to identify small molecule antagonists of the thyroid receptor (TR) signaling pathway (AID 743065); note: nearly all actives have a fitted effect of over 55% in size; note: potency is the fitted concentration of half-maximal effect
How it was run: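 GH3.TRE-Luc rat pituitary cells (two TREs driving luciferase) were dosed with compound, then stimulated with 1 nM T3 (final) for 23.5 h at 37 C. ONE-Glo luminescence was the read-out, with CellTiter-Fluor fluorescence as the cytotoxicity counter-screen.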

[3] = system: thyroid hormone receptor (rat, GH3 cells); assay: qHTS assay to identify small molecule agonists of the thyroid receptor (TR) signaling pathway (AID 743066; calls by dose curve)
[4] = target: Estrogen receptor (Homo sapiens) (UniProt P03372); assay: qHTS assay to identify small molecule antagonists of the estrogen receptor alpha (ER-alpha) signaling pathway (AID 743069; active = well fitted curve in the direction sought with a large enough effect in the signal ratio in the repeat runs, not every such curve was filed as active; inconclusive = weak or mixed curves, or effect the other way; inactive = no such curve, though single readings can be large or run the other way; the % refers to the signal ratio; note: potency is the fitted concentration of half-maximal effect)
How it was run: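 HEK293 ER-alpha-UAS-bla GripTite cells, held overnight in 2% charcoal-stripped FBS, 5,000 cells/well, preincubated 4 h, then compound plus 17beta-estradiol for 18 h at 37C. Beta-lactamase read by LiveBLAzer B/G FRET substrate, 2 h at room temperature.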

[5] = qHTS assay to identify small molecule antagonists of the estrogen receptor alpha (ER-alpha) signaling pathway - cell viability counter screen (AID 743074; calls by dose curve;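 note: HEK293 cells carrying ER-alpha-UAS-bla reporter stimulated with 17beta-estradiol; nearly all actives have a fitted effect of over 45% in size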; note: potency is the fitted concentration of half-maximal effect)
[6] = target: Estrogen receptor (Homo sapiens) (UniProt P03372); assay: qHTS assay to identify small molecule agonists of the estrogen receptor alpha (ER-alpha) signaling pathway (AID 743075; calls by dose curve; note: potency is the fitted concentration of half-maximal effect)
[7] = qHTS assay to identify small molecule antagonists of the estrogen receptor alpha (ER-alpha) signaling pathway using the BG1 cell line - cell viability counter screen (AID 743081);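 note: compound given together with 17beta-estradiol as the ER stimulus; nearly all actives have a fitted effect of over 45% in size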; note: potency is the fitted concentration of half-maximal effect
[8] = target: Aromatase (Homo sapiens) (UniProt P11511); assay: qHTS assay to identify aromatase inhibitors (AID 743083); note: nearly all actives have a fitted effect of over 55% in size; note: potency is the fitted concentration of half-maximal effect
[9] = qHTS assay to identify aromatase inhibitors - cell viability counter screen (AID 743084);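 note: cells stimulated with testosterone during compound exposure; nearly all actives have a fitted effect of over 55% in size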; note: potency is the fitted concentration of half-maximal effect
[10] = target: Aryl hydrocarbon receptor (Homo sapiens) (UniProt P35869); assay: qHTS assay to identify small molecule that activate the aryl hydrocarbon receptor (AhR) signaling pathway (AID 743085); note: nearly all actives have a fitted effect of over 15% in size; note: potency is the fitted concentration of half-maximal effect;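 for activation: HG2L7.5c1 human HepG2 liver cells with stably integrated DRE-driven firefly reporter; series mostly up to about 70 µM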
How it was run: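 Luminescence read-out: ONE-Glo reagent, 30 min at room temperature, in HG2L7.5c1 HepG2 reporter cells treated 24 h at 37C. Viability was measured beforehand by CellTiter-Fluor fluorescence after 30 min at 37C.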

[11] = qHTS assay to identify small molecule that activate the aryl hydrocarbon receptor (AhR) signaling pathway - cell viability counter screen (AID 743086); note: nearly all actives have a fitted effect of over 45% in size; note: potency is the fitted concentration of half-maximal effect
How it was run: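 HepG2-AhR-luc (HG2L7.5c1) cells, 4000/well, treated 24 h at 37 C with compound; viability measured as CellTiter-Fluor fluorescence after 30 min in the same wells as the luciferase read.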

[12] = target: Peroxisome proliferator-activated receptor gamma (Homo sapiens) (UniProt P37231); assay: qHTS assay to identify small molecule agonists of the peroxisome proliferator-activated receptor gamma (PPARg) signaling pathway (AID 743094; active = well fitted activation curve with a large enough effect in the signal ratio in the repeat runs, not every such curve was filed as active; inconclusive = weak or mixed curves, or effect the other way; inactive = no such curve, though single readings can be large or run the other way; the % refers to the signal ratio)
How it was run: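 Following 5 h plating at 37C, PPARg-bla HEK293H cells receive compound or DMSO for 17 h; fluorescence intensity is recorded after LiveBLAzer B/G loading for 1 h at room temperature.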

[13] = target: Peroxisome proliferator-activated receptor gamma (Homo sapiens) (UniProt P37231); assay: qHTS assay to identify small molecule antagonists of the peroxisome proliferator-activated receptor gamma (PPARg) signaling pathway (AID 743191; calls by dose curve; note: nearly all actives have a fitted effect of over 30% in size; note: potency is the fitted concentration of half-maximal effect)
How it was run: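 GeneBLAzer PPARg UAS-bla HEK293H cells, 5 h post-plating, exposed to compounds 17 h at 37C. LiveBLAzer B/G FRET substrate added for 1 h at room temperature; beta-lactamase reporter read by fluorescence intensity.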

[14] = qHTS assay to identify small molecule antagonists of the peroxisome proliferator-activated receptor gamma (PPARg) signaling pathway - cell viability counter screen (AID 743194); note: nearly all actives have a fitted effect of over 55% in size; note: potency is the fitted concentration of half-maximal effect
How it was run: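 Cytotoxicity counter screen in PPARg-bla HEK293H cells, same wells as reporter assay. Compounds plus 50 nM rosiglitazone (final) for 17 h at 37 C, then viability read by CellTiter-Glo luminescence.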

[15] = qHTS assay for small molecule agonists of the antioxidant response element (ARE) signaling pathway (AID 743202; active = well fitted activation curve with a large enough effect in the signal ratio in the repeat runs, not every such curve was filed as active; inconclusive = weak or mixed curves, or effect the other way; inactive = no such curve, though single readings can be large or run the other way; the % refers to the signal ratio)
How it was run: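 ARE-bla HepG2 cells (beta-lactamase reporter under the antioxidant response element), plated 5 hours, then exposed to compounds 16 hours at 37 C. LiveBLAzer B/G FRET substrate added for 2 hours at room temperature; fluorescence intensity read.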

[16] = qHTS assay for small molecule agonists of the antioxidant response element (ARE) signaling pathway - cell viability counter screen (AID 743203; calls by dose curve; note: nearly all actives have a fitted effect of over 55% in size; note: potency is the fitted concentration of half-maximal effect)
How it was run: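 Compounds in DMSO were pinned onto ARE-bla HepG2 cells plated 5 hrs earlier at 2,000 cells/well. Sixteen hours later at 37C/5% CO2, CellTiter-Glo was added and luminescence measured after 30 min at room temperature.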

[17] = qHTS assay for small molecule activators of the heat shock response signaling pathway - cell viability counter screen (AID 743209); note: nearly all actives have a fitted effect of over 50% in size; note: potency is the fitted concentration of half-maximal effect
How it was run: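 Counter screen for cytotoxicity in HeLa HSE-bla reporter cells. Treatment was 5 h at 37 C; viability was detected by luminescent ATP assay (CellTiter-Glo) in the same wells as the beta-lactamase read.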

[18] = qHTS assay for small molecule activators of the heat shock response signaling pathway (AID 743210; active = well fitted activation curve with a large enough effect in the signal ratio in the repeat runs, with a control signal flat, not every such curve was filed as active; inconclusive = weak or mixed curves; the % refers to the signal ratio; note: series mostly up to about 63 µM)
How it was run: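 HSE-bla HeLa cells (beta-lactamase reporter under heat shock response elements), plated overnight, then exposed to compounds 5 h at 37 C; LiveBLAzer B/G FRET substrate added, 2.5 h at room temperature, fluorescence intensity read.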

[19] = target: Estrogen receptor (Homo sapiens) (UniProt P03372); assay: qHTS assay to identify small molecule agonists of the estrogen receptor alpha (ER-alpha) signaling pathway using the BG1 cell line (AID 743079); note: nearly all actives have a fitted effect of over 20% in size; note: potency is the fitted concentration of half-maximal effect
[20] = qHTS assay to identify small molecule antagonists of the estrogen receptor alpha (ER-alpha) signaling pathway using the BG1 cell line (AID 743080; calls by dose curve;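 note: BG1 cells stimulated with 17beta-estradiol alongside compound; nearly all actives have a fitted effect of over 25% in size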; note: potency is the fitted concentration of half-maximal effect)
How it was run: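 BG1Luc4E2, endogenous ER-alpha, 4xERE-luc; 5 d charcoal-stripped FBS, phenol red free; 24 h plating; cpd + 17beta-estradiol 21.5 h, 37 C/5% CO2; CellTiter-Fluor viability 30 min, then ONE-Glo luciferase 30 min RT.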

Sequence of Aromatase (Homo sapiens) (P11511 whole entry, looked up): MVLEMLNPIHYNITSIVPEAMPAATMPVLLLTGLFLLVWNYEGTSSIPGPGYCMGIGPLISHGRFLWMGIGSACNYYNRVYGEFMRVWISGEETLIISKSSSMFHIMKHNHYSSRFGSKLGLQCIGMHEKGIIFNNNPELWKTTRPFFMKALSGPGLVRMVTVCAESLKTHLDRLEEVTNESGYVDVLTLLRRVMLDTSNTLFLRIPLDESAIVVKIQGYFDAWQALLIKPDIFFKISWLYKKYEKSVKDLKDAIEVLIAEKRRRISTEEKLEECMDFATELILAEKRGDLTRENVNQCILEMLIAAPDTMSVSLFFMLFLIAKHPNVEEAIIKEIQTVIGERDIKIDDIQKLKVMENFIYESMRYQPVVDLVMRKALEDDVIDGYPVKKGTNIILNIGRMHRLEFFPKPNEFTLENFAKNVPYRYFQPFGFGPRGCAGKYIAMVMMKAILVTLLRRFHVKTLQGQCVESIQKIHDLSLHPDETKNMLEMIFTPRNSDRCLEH
Sequence of Estrogen receptor (Homo sapiens) (P03372 whole entry, looked up): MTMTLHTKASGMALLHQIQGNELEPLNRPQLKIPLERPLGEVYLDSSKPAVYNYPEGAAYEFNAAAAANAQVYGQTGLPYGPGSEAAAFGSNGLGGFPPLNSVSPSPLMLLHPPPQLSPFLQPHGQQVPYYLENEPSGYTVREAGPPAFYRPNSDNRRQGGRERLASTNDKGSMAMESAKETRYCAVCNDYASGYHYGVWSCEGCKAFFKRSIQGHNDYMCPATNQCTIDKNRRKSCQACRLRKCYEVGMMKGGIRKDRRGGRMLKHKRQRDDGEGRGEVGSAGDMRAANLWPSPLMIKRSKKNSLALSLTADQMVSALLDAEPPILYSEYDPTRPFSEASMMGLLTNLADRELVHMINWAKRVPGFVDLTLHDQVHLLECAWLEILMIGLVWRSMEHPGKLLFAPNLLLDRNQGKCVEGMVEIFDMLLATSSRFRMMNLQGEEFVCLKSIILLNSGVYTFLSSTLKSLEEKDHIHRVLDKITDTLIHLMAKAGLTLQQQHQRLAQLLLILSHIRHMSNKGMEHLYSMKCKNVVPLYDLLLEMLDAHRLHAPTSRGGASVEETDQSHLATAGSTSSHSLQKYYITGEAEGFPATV
Sequence of Peroxisome proliferator-activated receptor gamma (Homo sapiens) (P37231 whole entry, looked up): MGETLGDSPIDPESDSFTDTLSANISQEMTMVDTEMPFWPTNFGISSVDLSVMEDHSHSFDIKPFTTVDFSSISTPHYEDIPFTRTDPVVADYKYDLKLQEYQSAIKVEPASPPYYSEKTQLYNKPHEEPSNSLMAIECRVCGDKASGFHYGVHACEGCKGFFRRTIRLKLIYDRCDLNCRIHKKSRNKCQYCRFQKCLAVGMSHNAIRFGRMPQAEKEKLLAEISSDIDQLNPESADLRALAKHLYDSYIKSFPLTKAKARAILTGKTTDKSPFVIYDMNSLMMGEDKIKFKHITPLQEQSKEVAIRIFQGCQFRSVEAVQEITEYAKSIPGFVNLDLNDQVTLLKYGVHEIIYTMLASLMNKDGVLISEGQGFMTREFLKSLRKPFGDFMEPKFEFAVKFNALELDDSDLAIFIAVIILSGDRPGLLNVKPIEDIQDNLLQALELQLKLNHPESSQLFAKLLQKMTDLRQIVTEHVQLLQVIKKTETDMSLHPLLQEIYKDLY
Sequence of Aryl hydrocarbon receptor (Homo sapiens) (P35869 whole entry, looked up): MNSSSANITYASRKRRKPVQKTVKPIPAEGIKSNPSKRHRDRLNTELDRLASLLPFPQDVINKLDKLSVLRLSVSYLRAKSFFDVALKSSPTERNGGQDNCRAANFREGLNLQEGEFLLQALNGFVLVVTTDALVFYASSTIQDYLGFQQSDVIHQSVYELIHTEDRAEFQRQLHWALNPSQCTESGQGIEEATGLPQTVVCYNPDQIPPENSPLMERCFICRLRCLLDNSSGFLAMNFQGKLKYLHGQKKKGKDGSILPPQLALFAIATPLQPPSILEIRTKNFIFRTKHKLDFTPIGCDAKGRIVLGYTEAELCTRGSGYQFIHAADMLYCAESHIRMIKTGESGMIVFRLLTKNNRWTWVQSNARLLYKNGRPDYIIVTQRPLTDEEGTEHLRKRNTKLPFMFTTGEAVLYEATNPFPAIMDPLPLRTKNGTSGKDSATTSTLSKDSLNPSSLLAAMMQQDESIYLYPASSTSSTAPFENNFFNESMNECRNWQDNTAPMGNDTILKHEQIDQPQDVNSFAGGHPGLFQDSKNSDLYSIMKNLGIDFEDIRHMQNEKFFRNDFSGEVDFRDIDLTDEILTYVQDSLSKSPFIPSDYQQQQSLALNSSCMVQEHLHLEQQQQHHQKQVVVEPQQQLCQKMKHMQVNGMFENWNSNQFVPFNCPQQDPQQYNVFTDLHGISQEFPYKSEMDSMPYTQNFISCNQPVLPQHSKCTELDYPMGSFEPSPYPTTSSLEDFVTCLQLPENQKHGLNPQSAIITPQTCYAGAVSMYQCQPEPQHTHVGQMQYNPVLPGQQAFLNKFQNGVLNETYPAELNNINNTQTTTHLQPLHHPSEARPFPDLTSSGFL

Row | Compound | Potency [1] | Potency [2] | Potency [3] | Potency [4] | Potency [5] | Potency [6] | Potency [7] | Potency [8] | Potency [9] | Potency [10] | Potency [11] | Potency [12] | Potency [13] | Potency [14] | Potency [15] | Potency [16] | Potency [17] | Potency [18] | Potency [19] | Potency [20]
1 | COC(=O)/C=C/c1ccccc1 | inactive | inactive | inactive | inactive | inactive | inactive | inactive | inactive | inactive | inactive | inactive | inactive | inactive | inactive | inactive | inactive | inactive | inactive |  | 
2 | COc1cc(C(=S)N2CCOCC2)ccc1O | inactive | inactive | inactive |  | inactive | inactive | inactive | inactive | inactive | inactive | inactive | inactive |  | inactive | inactive | inactive |  |  | inactive | inactive
3 | c1cc(C(c2ccc(OCC3CO3)cc2)C(c2ccc(OCC3CO3)cc2)c2ccc(OCC3CO3)cc2)ccc1OCC1CO1 (centres undefined) | 48.5 µM (active) | 20.1 µM (active) and 21.7 µM (active) | inactive | inactive | inactive | inactive | inactive | inactive | inactive |  | inactive |  |  | inactive |  | inactive | inactive |  | 20.1 µM (active) and 21.7 µM (active) | 
4 | CCOC(=O)C(C)C(C)=O (centres undefined) | inactive | inactive | inactive |  | inactive |  | inactive | inactive | inactive | inactive | inactive |  |  | inactive | inactive | inactive |  |  |  | 
5 | Cc1c2oc3c(C)ccc(C(=O)N[C@@H]4C(=O)N[C@H](C(C)C)C(=O)N5CCC[C@H]5C(=O)N(C)CC(=O)N(C)[C@@H](C(C)C)C(=O)O[C@@H]4C)c3nc-2c(C(=O)N[C@@H]2C(=O)N[C@H](C(C)C)C(=O)N3CCC[C@H]3C(=O)N(C)CC(=O)N(C)[C@@H](C(C)C)C(=O)O[C@@H]2C)c(N)c1=O (I: T[dV]P[Sar][NMeV] / II: T[dV]P[Sar][NMeV]; ester I:1-I:C, II:1-II:C; linker I:N-II:N via Actinocin(9to1)) | 6 nM (active) and 0.9 nM (active) | 4.2 nM (active) | inactive | 53.5 nM [inconclusive] (active) and 13.4 nM [inconclusive] (active) |  | inactive | 15 µM (active) and 13.3 µM (active) | 94.4 nM (active) and 1.7 nM (active) | 7.48 µM (active) |  | 18.8 nM (active) and 14.9 µM (active) |  |  |  |  |  |  | inactive |  | 84.1 nM (active) and 10.6 nM (active)
6 | CC1=C(C=O)C(C)(C)CC=C1 | inactive | inactive | inactive |  | inactive |  | inactive | inactive | inactive | inactive | inactive | inactive | inactive |  |  | inactive |  | inactive |  | 
7 | O=C(Nc1ccccc1SSc1ccccc1NC(=O)c1ccccc1)c1ccccc1 | 68.6 µM (active) | 21.8 µM (active) and 48.6 µM (active) | inactive | inactive |  |  | inactive | 13.8 µM (active) and 27.3 µM (active) | 15.4 µM (active) and 48.6 µM (active) | 30.8 µM (active) and 34.4 µM (active) | inactive |  |  | inactive |  | inactive |  |  | 27.4 µM (active) and 54.5 µM (active) | 
8 | CC(C)CCCCCCc1ccc(O)cc1 | 17.5 µM (active) and 24.3 µM (active) | 22.1 µM (active) and 21.7 µM (active) | inactive | inactive | inactive | 2.39 µM [inconclusive] (active) and 1.25 µM [inconclusive] (active) and 17.4 µM [inconclusive] (active) | inactive | 34.4 µM (active) | inactive and 31.2 µM (active) |  | inactive | inactive |  |  |  | inactive |  |  | 1.88 µM (active) and 878 nM (active) and 2.17 µM (active) | 
9 | Oc1ccc(Cl)cc1Cc1cc(Cl)ccc1O | 18.8 µM (active) and 15.6 µM (active) and 27.3 µM (active) | 7.5 µM (active) and 3.12 µM (active) and 5.45 µM (active) | inactive | inactive | 49.9 µM (active) and 38.9 µM (active) | inactive | inactive | 29.8 µM (active) and 30.6 µM (active) |  |  | inactive | inactive | 9.95 µM (active) and 26.6 µM (active) | 11.2 µM (active) and 3.89 µM (active) and 16.8 µM (active) |  | 27.8 µM (active) and 54.5 µM (active) |  |  |  | 
10 | CC(C)C(=O)c1c(C(C)C)nn2ccccc12 | inactive | inactive | inactive |  |  |  | inactive | inactive | inactive | inactive | inactive | inactive |  | inactive | inactive | inactive |  | inactive |  | 
11 | [Cl][In]([Cl])[Cl] | inactive |  | inactive | inactive | inactive | inactive | inactive | inactive | inactive |  | inactive |  |  |  |  | inactive | inactive |  |  | inactive
12 | CN(C)c1ccc2nc3ccc(=[N+](C)C)cc-3sc2c1 | 15 µM (active) and 26.2 µM (active) and 54.5 µM (active) |  | inactive | inactive | inactive |  | 18.8 µM (active) and 23.4 µM (active) and 54.5 µM (active) |  | 23.7 µM (active) and 13.1 µM (active) |  | 9.44 µM (active) and 16.6 µM (active) and 27.3 µM (active) | inactive | 43.6 µM (active) and inactive | inactive |  | 11.7 µM (active) and 9.69 µM (active) and 11.9 µM (active) | inactive and 54.9 µM (active) |  |  | 
